# Compound activity from PubChem BioAssay.
# DAX1 inh-1 = inhibitors of DAX1 repression of SF-1 activated StAR promoter. HEK293T StAR-luciferase reporter, SF-1/DAX-1 repression relief. inhibition, % at 6.8 µM. hit rate 1.1% among 370,000;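 active = inhibition above the mean over all tested compounds plus 3 SD, cut at about 3.6% in these data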;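 note: 0% = DAX-1 cells with DMSO and 100% = cells lacking DAX-1 with DMSO; higher inhibition means more luminescence from relief of DAX-1 repression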
# SMARCA2 activ = SMARCA2 function activation, primary screen | MG213 cells, MMTV-luciferase reporter, dexamethasone, overnight | activation, % at 9.1 µM | hit rate 1% among 370,000 | AID 652017; in the data active = activation above about 7.8%;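 note: 0% = vehicle wells and 100% = reference activator wells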
# DAX1 inh-2 = inhibits human nuclear receptor DAX1 | HEK293 Gal4-DAX1 luciferase reporter, luminescence | P51843 | inhibition, % at 6.75 µM | hit rate 0.99% among 340,000 | AID 504766;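 active = inhibition above the mean over all tested compounds plus 3 SD, cut at about 4.2% in these data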;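 note: 0% = DAX1-transfected cells with DMSO and 100% = empty-vector control cells with DMSO; inhibition shows as a rise in luminescence from relieved DAX1 repression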
# Target sequence (P51843 207-470 limits assumed): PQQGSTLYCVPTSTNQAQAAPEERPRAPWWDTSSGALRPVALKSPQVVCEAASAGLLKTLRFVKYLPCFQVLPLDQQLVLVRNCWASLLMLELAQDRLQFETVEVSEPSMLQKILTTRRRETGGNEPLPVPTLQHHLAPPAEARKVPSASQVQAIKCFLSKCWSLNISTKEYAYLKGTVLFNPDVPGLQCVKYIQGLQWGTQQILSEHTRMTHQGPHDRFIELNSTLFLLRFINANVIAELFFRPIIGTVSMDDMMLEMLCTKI
# hcDAF-12 act = H. contortus DAF-12 activation, primary screen; hit rate 1.4% among 370,000; activation, % at 6.8 µM; HEK293 hcDAF-12 lit1-tk-luc reporter, luminescence; 0% DMSO, 100% Δ7-dafachronic acid;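 active = activation above the mean of all tested compounds plus 3 SD, cut at about 5.5% in these data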;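 note: 100% = response to 3 µM Δ7-dafachronic acid high control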
# hgDAF12 agonist = activates the H. glycines DAF-12 receptor ligand-binding domain | HEK293 GAL4-hgDAF12 UAS-luciferase reporter, agonist luminescence; normalized to butyrate control | hit rate 1.8% among 370,000 | AID 687014 | activation, % at 6.8 µM;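 active = activation above a cutoff set at the mean of all screened compounds plus 3 SD, cut at about 10% in these data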;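 note: 0% = DMSO wells and 100% = sodium butyrate wells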
# ssDAF-12 act = activates DAF-12 receptor from parasite S. stercoralis; HEK293 ssDAF-12/GRIP1 lit1-tk-luc reporter, luminescence; % of 3 µM dafachronic acid response; activation, % at 6.8 µM; hit rate 1% among 370,000; AID 652126;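 active = activation above the mean over all tested compounds plus 3 SD, cut at about 0.9% in these data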;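 note: 0% = DMSO-only wells and 100% = 3 µM delta7-dafachronic acid wells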
# DAX1 inh confirm = confirmation of human DAX1 (NR0B1) inhibitors | HEK293T StAR-promoter luciferase reporter, SF-1/DAX-1 repression | hit rate 87% among 2,400 | shares compounds with DAX1 inh-1 | inhibition, % at 6.8 µM;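 active = inhibition above the average of every tested compound plus 3 SD, cut at about 3.8% in these data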;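 note: 0% = DAX-1 cells with DMSO and 100% = no DAX-1 control cells with DMSO; active compounds raise luminescence by relieving repression of the StAR reporter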
# Target sequence (P51843 whole entry, looked up): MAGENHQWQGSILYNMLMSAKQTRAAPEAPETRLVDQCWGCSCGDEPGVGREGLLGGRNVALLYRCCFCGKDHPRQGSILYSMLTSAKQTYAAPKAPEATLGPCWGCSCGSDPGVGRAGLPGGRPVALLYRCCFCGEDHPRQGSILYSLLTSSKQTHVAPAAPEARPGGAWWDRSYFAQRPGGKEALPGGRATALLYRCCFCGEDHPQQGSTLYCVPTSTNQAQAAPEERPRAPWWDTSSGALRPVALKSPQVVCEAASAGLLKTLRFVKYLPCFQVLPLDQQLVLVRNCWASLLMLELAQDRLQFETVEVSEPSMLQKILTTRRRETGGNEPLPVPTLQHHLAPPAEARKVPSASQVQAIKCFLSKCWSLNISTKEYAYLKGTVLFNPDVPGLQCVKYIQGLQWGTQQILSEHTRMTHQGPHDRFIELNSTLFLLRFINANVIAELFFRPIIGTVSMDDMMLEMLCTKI
# SF1 mutant ctr = nonselective inhibitor or artifact in SF-1 mutant DAX1 counter-screen | shares compounds with DAX1 inh-1 | HEK293 StAR-luciferase, SF-1 AF2 mutant, luminescence | inhibition, % at 6.8 µM | hit rate 78% among 2,400 | AID 652136;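 active = inhibition above the mean of all tested compounds plus 3 SD, cut at about 3% in these data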;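 note: 0% = DAX-1 transfected cells with DMSO and 100% = cells without DAX-1 with DMSO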
# SMARCA2 act conf = SMARCA2 activation, confirmation screen. shares compounds with SMARCA2 activ. MG213 cells, MMTV-luciferase with dexamethasone, luminescence, overnight; MG213 cells expressing E1A, Rb sequestered; DMSO wells 0%, reference activator 100%. activation, % at 9.1 µM. hit rate 30% among 3,500. AID 652260;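 active = activation above its plate's cutoff, the mean activation of tested wells plus 3 SD, cut at about 7.9% in these data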
# GAL4-VP16 Luc = activates GAL4-VP16 luciferase, flagging SMARCA2 activator hits; shares compounds with SMARCA2 activ; HEK293 GAL4-VP16 pG5luc reporter, luciferase luminescence; scaled: DMSO wells 0%, SAHA wells 100%; activation, % at 9.1 µM; hit rate 41% among 3,500; AID 686939;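 active = activation above the solvent-only control well mean plus 3 SD, averaged across control plates, cut at about 5.2% in these data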
# LXR ag = LXR-beta agonism as hcDAF-12 counter-screen | activation, % at 6.8 µM | 3,400 tested, under 10 active | shares compounds with hcDAF-12 act | HEK293 Gal4-LXR tk-luc reporter, luminescence, 24 h; normalized: DMSO 0%, positive control 100%;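 active = mean percent activation of the reporter above a cutoff set as the average over tested compounds plus their standard deviation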
# hcDAF12 ag = confirmation of H. contortus DAF-12 agonists; shares compounds with hcDAF-12 act; HEK293 hcDAF-12 lit1-tk-luc reporter, luminescence; % of Δ7-dafachronic acid response; activation, % at 6.8 µM; hit rate 61% among 3,400;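 active = mean activation across triplicate tests above the threshold derived from the earlier primary screen, cut at about 5.5% in these data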;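 note: 0% = DMSO only wells and 100% = 3 µM Δ7-dafachronic acid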
# hgDAF12 conf = confirmation of H. glycines DAF-12 agonists. AID 743050. activation, % at 6.8 µM. HEK293 GAL4-hgDAF12 luciferase reporter, agonist mode; percent of butyrate response. hit rate 80% among 3,300. shares compounds with hgDAF12 agonist;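 active = mean activation over triplicate wells above the hit cutoff derived from the earlier primary screen, cut at about 11% in these data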;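 note: 0% = DMSO low control and 100% = 2 mM sodium butyrate high control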
# LXRb DAF12 ctr = counter-screen for DAF-12 agonists: agonists of human LXR-beta. shares compounds with hgDAF12 agonist. HEK293 Gal4-LXR luciferase reporter, 24 h. activation, % at 6.8 µM. 3,300 tested, under 10 active;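 active = mean activation of the triplicate above a set limit carried over from the primary screen, none filed active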
# * hit, by the source's call; x = no result given. An excerpt weighted towards active compounds, which were near 4.8% of everything screened.
SMILES,DAX1 inh-1,SMARCA2 activ,DAX1 inh-2,hcDAF-12 act,hgDAF12 agonist,ssDAF-12 act,DAX1 inh confirm,SF1 mutant ctr,hgDAF12 conf,LXRb DAF12 ctr,others
CCc1ccc(NC(=O)c2noc3c2CCCCC3)cc1,5.7*,5.7,4.8*,5.3,15.1*,1.2*,16.3*,9.0*,19.8*,0.8,
CCOc1ccc(/C=N/NC(=O)Nc2ccccc2)cc1,6.6*,4.4,1.1,5.1,18.5*,-0.6,9.2*,5.2*,19.6*,0.8,
COc1ccc(/C=N/Nc2cc(OC)ncn2)cc1,6.5*,3.5,-1.4,9.2*,14.1*,2.2*,15.0*,7.2*,16.5*,1.0,LXR ag=1.4;hcDAF12 ag=9.4*
COc1ccc(C2CCC3(CCC(=O)N3CCO)CC2)cc1 (configuration not stated),-0.1,-4.3,x,2.3,-0.2,-0.7,x,x,x,x,
CCOCC(=O)Nc1cc(C(=O)NCCc2ccccc2)ccc1Cl,4.5*,2.4,1.9,3.9,14.3*,-0.1,9.0*,4.3*,12.9*,0.4,
CCC(CO)Nc1ncnc2c1cnn2-c1ccc(OC)cc1 (configuration not stated),5.1*,0.9,1.2,3.3,16.4*,0.1,8.4*,4.4*,8.8,0.7,
O=C(Nc1ccc2c(c1)CCC2)c1ccccc1F,6.7*,7.6,2.2,15.2*,20.0*,0.7,13.8*,7.2*,20.5*,1.2,LXR ag=1.8;hcDAF12 ag=11.6*
O=C(O)CC/C(=N/NC(=O)c1cccs1)c1ccccc1,5.8*,9.2*,2.8,9.6*,13.5*,0.6,3.8*,3.3*,10.9*,0.3,SMARCA2 act conf=4.5;GAL4-VP16 Luc=2.4;LXR ag=0.0;hcDAF12 ag=2.0
c1coc(-c2cc3nc(NC4CCCCC4)ccn3n2)c1,10.2*,4.7,x,10.3*,21.6*,1.2*,14.7*,10.1*,18.6*,1.0,LXR ag=2.0;hcDAF12 ag=12.1*
O=C1c2ccccc2CCc2ccccc21,-0.2,-2.3,0.1,-0.7,1.3,-0.9,x,x,x,x,
CCON1C(=O)C(C)(C)N(OCC)C(=O)C1(C)C,-0.2,-1.1,0.5,-3.0,-0.2,-1.3,x,x,x,x,
CCCCNS(=O)(=O)CC1NCc2ccc(C)cc21 (configuration not stated),-0.3,-4.4,x,1.9,3.0,-0.9,x,x,x,x,
NC(=Nc1ccccc1)NC(=O)c1nc(Cl)c(N)nc1N,5.4*,9.2*,2.8,0.6,17.2*,-1.1,8.2*,6.4*,14.2*,0.5,SMARCA2 act conf=27.2*;GAL4-VP16 Luc=10.7*
COC(=O)[C@]12C[C@H](CC(=O)NCCC(C)C)C(=O)N(Cc3ccc(Cl)cc3Cl)C1=C[C@H](COCc1ccccc1)O[C@@H]2C,-1.5,-1.1,x,-1.4,0.6,-0.9,x,x,x,x,
C=CCN1C(=O)[C@H](CC(=O)NCc2ccc(OC)c(OC)c2)[C@@]2(C(=O)OCC)CCCC=C12,0.1,-0.1,x,0.9,7.7,0.8,x,x,x,x,
C=CCn1c(=O)c(C(=O)Nc2ccccc2S(N)(=O)=O)c(O)c2ccccc21,5.8*,10.8*,1.3,11.6*,15.1*,1.1*,10.2*,4.0*,10.6*,0.5,SMARCA2 act conf=16.0*;GAL4-VP16 Luc=3.7;LXR ag=0.8;hcDAF12 ag=4.8
O=c1c2ccccc2nnn1CCc1ccccc1,10.0*,10.1*,4.0,7.1*,15.8*,0.3,11.8*,6.4*,15.2*,0.8,SMARCA2 act conf=10.6*;GAL4-VP16 Luc=10.3*;LXR ag=1.6;hcDAF12 ag=7.8*
C/C(=N\Nc1cccc2cccnc12)c1ccccn1,6.3*,5.8,-0.7,13.8*,27.5*,2.0*,16.9*,7.8*,22.5*,1.3,LXR ag=1.9;hcDAF12 ag=13.3*
CCOC(=O)c1ccc(NC(=O)OC[C@@H]2CSCCS(=O)(=O)N2)cc1,-2.1,-6.8,x,1.8,-2.9,-0.9,x,x,x,x,
CCc1ccc(C2=NN(C(C)=O)C(c3ccco3)C2)cc1 (configuration not stated),4.9*,5.5,2.7,4.1,15.4*,-0.1,9.5*,5.5*,15.0*,0.5,
CCOC(=O)[C@@]12CCCC3=C1N(CCC3)C(=O)[C@H]2CC(=O)NCc1ccc(C)o1,-0.1,0.3,x,-2.1,-1.5,-1.3,x,x,x,x,
CC(=O)Nc1cc(C)nn1-c1nc2ccccc2s1,-0.8,0.6,-0.3,4.4,6.4,0.2,x,x,x,x,
CN(CCCOC(=O)c1occ2ccccc12)C1CN(Cc2cn(Cc3ccccc3Cl)nn2)S(=O)(=O)C1 (configuration not stated),0.5,0.5,x,-1.6,2.2,-1.8,x,x,x,x,
Cc1nc(-c2ccccc2)nc2[nH]c(C(C)C)cc(=O)c12,0.0,-1.6,-0.4,0.3,0.3,0.7,x,x,x,x,
CS(=O)(=O)c1ccc2nc(NC(=O)c3cc4ccccc4o3)sc2c1,0.7,-1.6,1.8,5.3,-0.3,-0.2,x,x,x,x,
O=C(Nc1ccc(Nc2ccccc2)cc1)c1ccc(Cl)cc1Cl,-0.5,1.9,x,-0.8,1.8,-1.1,x,x,x,x,
COc1cccc(C(=O)Nc2nnc(-c3ccccc3)s2)c1OC,5.5*,4.1,0.7,7.0*,18.8*,0.1,7.6*,4.0*,14.4*,0.7,LXR ag=1.3;hcDAF12 ag=4.1
O=C(O)c1ccc(N/N=C/C=C/c2ccccc2)cc1,6.3*,8.0*,1.4,4.9,15.3*,0.6,10.8*,5.8*,15.0*,0.8,SMARCA2 act conf=4.3;GAL4-VP16 Luc=17.0*
COc1cccc(CNC(=O)[C@H]2CCCN2C(=O)[C@H]2CCCN2C(=O)c2cccc(F)c2)c1,-0.1,-1.3,x,-2.7,0.1,-0.8,x,x,x,x,
